NCOA3 inh: inhibits human SRC3 coactivator. AID 588352. Q9Y6Q9. inhibition, % at 3.6 µM. HEK293 GAL4-SRC3 luciferase reporter, luminescence. actives 0.17% (n = 360,000);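 active means inhibition above a per-campaign cutoff, the mean of all compounds plus 3 SD, cut at about 60% in these data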;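 further: 0% = DMSO-treated cells and 100% = gossypol-treated cells at 36 µM; higher means less SRC3-driven luciferase light from the GAL4 reporter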
COUP-TFII inh: blocks human COUP-TFII nuclear receptor; HEK293T NGFI-A luciferase reporter, luminescence; actives 0.7% (n = 370,000); AID 686940; inhibition, % at 8.6 µM;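 active means inhibition above a per-plate cutoff, mean inhibition of test wells between control levels plus 3 SD, cut at about 38% in these data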;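 further: cells cotransfected with COUP-TFII expression vector driving the NGFI-A reporter; 0% = median of COUP-TF2 test wells and 100% = reporter-only cells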
NCOA1 inh: inhibitors of human steroid receptor coactivator 1 (SRC1); Q15788; inhibition, % at 3.6 µM; HEK293 GAL4-SRC1 luciferase reporter, luminescence; actives 0.12% (n = 360,000);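 active means inhibition above the campaign mean plus 3 SD, with each screening campaign given its own cutoff, cut at about 60% in these data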;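 further: 0% = DMSO treated cells and 100% = gossypol at 36 µM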
Target sequence (Q15788 whole entry, looked up, the tested form may be a part): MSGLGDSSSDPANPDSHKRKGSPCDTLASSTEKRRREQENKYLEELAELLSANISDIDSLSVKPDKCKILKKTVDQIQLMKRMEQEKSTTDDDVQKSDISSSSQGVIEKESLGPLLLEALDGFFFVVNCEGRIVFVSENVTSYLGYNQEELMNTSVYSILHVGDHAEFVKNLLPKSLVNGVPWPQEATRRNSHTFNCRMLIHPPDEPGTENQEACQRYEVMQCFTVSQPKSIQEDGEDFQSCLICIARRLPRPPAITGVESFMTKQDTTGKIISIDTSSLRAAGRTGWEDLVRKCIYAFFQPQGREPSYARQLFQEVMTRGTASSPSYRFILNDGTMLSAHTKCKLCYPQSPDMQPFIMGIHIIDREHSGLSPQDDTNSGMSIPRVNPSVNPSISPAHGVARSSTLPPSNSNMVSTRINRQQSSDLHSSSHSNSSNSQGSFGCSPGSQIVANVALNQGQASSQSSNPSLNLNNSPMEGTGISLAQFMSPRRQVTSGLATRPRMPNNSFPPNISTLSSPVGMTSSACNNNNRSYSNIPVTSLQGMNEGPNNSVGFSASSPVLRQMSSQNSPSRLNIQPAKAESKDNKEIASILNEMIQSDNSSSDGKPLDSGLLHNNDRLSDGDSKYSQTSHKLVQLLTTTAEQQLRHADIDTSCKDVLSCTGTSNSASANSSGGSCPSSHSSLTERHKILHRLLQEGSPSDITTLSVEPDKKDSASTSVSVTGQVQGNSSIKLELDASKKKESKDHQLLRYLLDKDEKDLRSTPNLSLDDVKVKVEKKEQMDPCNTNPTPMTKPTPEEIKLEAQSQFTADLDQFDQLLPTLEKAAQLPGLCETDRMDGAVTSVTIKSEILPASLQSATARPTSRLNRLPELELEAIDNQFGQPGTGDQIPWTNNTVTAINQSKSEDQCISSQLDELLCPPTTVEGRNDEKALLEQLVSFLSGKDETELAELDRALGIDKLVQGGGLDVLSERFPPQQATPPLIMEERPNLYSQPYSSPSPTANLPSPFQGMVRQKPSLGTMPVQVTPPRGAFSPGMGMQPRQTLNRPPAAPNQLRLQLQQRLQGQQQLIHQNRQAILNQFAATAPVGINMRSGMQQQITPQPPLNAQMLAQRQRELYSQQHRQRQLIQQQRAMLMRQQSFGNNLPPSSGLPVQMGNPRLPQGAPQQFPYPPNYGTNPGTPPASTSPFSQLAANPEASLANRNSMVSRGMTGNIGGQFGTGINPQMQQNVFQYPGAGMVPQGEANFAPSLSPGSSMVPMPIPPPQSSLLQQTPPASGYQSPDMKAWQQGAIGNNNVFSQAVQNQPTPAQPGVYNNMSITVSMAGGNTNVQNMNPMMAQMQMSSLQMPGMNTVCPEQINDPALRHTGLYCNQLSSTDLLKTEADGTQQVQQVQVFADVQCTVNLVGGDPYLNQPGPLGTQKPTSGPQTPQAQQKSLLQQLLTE
NCOA2 inhibitor: human SRC2 (NCOA2) inhibition; Q15596; HEK293 GAL4-SRC2 luciferase reporter, luminescence; inhibition, % at 9 µM; actives 0.17% (n = 370,000); AID 651957;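 active means inhibition above the mean inhibition of all tested compounds plus 3 SD, set per campaign, cut at about 52% in these data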;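 further: 0% = DMSO treated cells and 100% = cells given Gossypol at 36 µM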
Efflux pump mplx: antifungal efflux pump inhibition, Nile Red retention | S. cerevisiae Candida pump triplex | inhibition, % at 10 µM | actives 0.44% (n = 330,000);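 active means plate passing quality check with inhibition over a set limit, or well fluorescence over plate mean plus 4 SD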;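 further: Nile Red retained in pooled yeast measured as flow cytometry median fluorescence; 0% = buffer negative control and 100% = Enniatin B positive control; higher means more Nile Red kept so more efflux inhibition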
NR5A2 inv ag: suppresses constitutive activity of human LRH-1. inhibition, % at 3.6 µM. AID 602396. actives 0.13% (n = 360,000). HEK293T StAR-luciferase reporter, LRH-1 transfected, 24 h. O00482;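 active means inhibition above the mean inhibition of all tested compounds plus 3 SD, cut at about 73% in these data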;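 further: 0% = DMSO wells and 100% = reporter-only cells lacking LRH-1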
VP16 Luc counter: counter-screen for COUP-TFII antagonists: inhibitors of VP16; shares compounds with COUP-TFII inh; HEK293 Gal4-VP16 luciferase reporter, luminescence; inhibition, % at 8.5 µM; actives 25% (n = 2,500); in the data active means inhibition above about 13%
COUP-TFII conf: confirmation of human COUP-TFII (NR2F2) inhibitors; shares compounds with COUP-TFII inh; actives 45% (n = 2,500); inhibition, % at 8.5 µM; HEK293 NGFI-A luciferase reporter, luminescence;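 active means mean inhibition over three repeats above a set limit taken from the earlier primary screen, cut at about 38% in these data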;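 further: 100% = cells given the luciferase reporter alone without the COUP-TF2 vector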
* hit, by the source's call. Sampled rows, rich in hits. Any-hit rate of the full collection: about 1.2%.

Screening C[n+]1ccc(/C=C/c2c[nH]c3ccc(F)cc23)cc1 returned NCOA3 inh -8.4, COUP-TFII inh 37.9*, NCOA1 inh 18.1, NCOA2 inhibitor -8.5, Efflux pump mplx 4.2, NR5A2 inv ag 14.8, VP16 Luc counter 4.9 and COUP-TFII conf 23.9.
Screening CCN1/C(=C/c2cc[n+](CCCS(=O)(=O)[O-])c3ccccc23)Sc2ccccc21 returned NCOA3 inh 8.9, COUP-TFII inh 11.5, NCOA1 inh -17.5, NCOA2 inhibitor 18.8, Efflux pump mplx 0.0 and NR5A2 inv ag 10.6.
`O=C(Nc1cccc(S(=O)(=O)N2CCCC2)c1)c1ccc2c(=O)n3c(nc2c1)CCCCC3` gave NCOA3 inh 25.4, COUP-TFII inh 14.3, NCOA1 inh 12.9, NCOA2 inhibitor 24.4, Efflux pump mplx 0.0 and NR5A2 inv ag 20.0.
`O=C(CN1CCN(C(=O)CNC(=O)c2ccc(-c3ccccc3)cc2)CC1)Nc1ccccc1Cl` gave NCOA3 inh 3.2, COUP-TFII inh 50.4*, NCOA1 inh 10.6, NCOA2 inhibitor -24.1, NR5A2 inv ag 31.4, VP16 Luc counter -8.3 and COUP-TFII conf 21.1.
`COc1cc2c(cc1OC)C(c1cccc(Cl)c1)CC(=O)N2` (centres undefined) gave NCOA3 inh -7.6, COUP-TFII inh 1.9, NCOA1 inh 17.0, NCOA2 inhibitor -3.5, Efflux pump mplx 0.1 and NR5A2 inv ag -10.4.
`CCOCCCNC(=O)C(Cc1ccccc1)NS(=O)(=O)c1ccc2c(c1)c(=O)n(C)c(=O)n2C` (centres undefined) gave NCOA3 inh -9.8, COUP-TFII inh 21.0, NCOA1 inh 1.1, NCOA2 inhibitor -3.0, Efflux pump mplx 0.0 and NR5A2 inv ag -3.5.
CCC(NS(=O)(=O)c1ccc(C)cc1)C(=O)N1CCOCCOCCOCC1 (centres undefined) was read as NCOA3 inh 4.3, COUP-TFII inh 2.8, NCOA1 inh 0.6, NCOA2 inhibitor -33.7, Efflux pump mplx 0.1 and NR5A2 inv ag -11.2.
For COc1cccc(N2CCN(C(=O)c3ccc(CSc4nc5ccncc5[nH]4)cc3)CC2)c1 the results were NCOA3 inh -11.9, COUP-TFII inh 42.0*, NCOA1 inh -11.4, NCOA2 inhibitor 18.0, Efflux pump mplx 0.2, NR5A2 inv ag -12.5, VP16 Luc counter 1.6 and COUP-TFII conf 16.1.
For CN(C)S(=O)(=O)Oc1ccc(C(=O)Nc2cccc(C(F)(F)F)c2)cc1 the results were NCOA3 inh 8.7, COUP-TFII inh 54.1*, NCOA1 inh 11.4, NCOA2 inhibitor -0.9, Efflux pump mplx -0.6, NR5A2 inv ag 1.2, VP16 Luc counter -19.8 and COUP-TFII conf 16.1.
CCn1c(=O)n(CC)c2cc(N3CCCC3)c(NC(=O)c3ccccc3OC)cc21 was read as NCOA3 inh 7.8, COUP-TFII inh 32.5, NCOA1 inh 25.0, NCOA2 inhibitor 19.5, Efflux pump mplx -0.1 and NR5A2 inv ag 30.6.
C=CCOc1ccc(NC(=O)C2CC(=O)N(C(C)C)C2)cc1 (centres undefined) was read as NCOA3 inh -3.1, COUP-TFII inh 6.3, NCOA1 inh -0.7, NCOA2 inhibitor -7.2, Efflux pump mplx 0.1 and NR5A2 inv ag -8.7.
For CCc1nc2ccccc2c(C(=O)OCC(=O)Nc2cccc(S(=O)(=O)NC3=NCCCCC3)c2)c1C the results were NCOA3 inh 19.0, COUP-TFII inh 64.3*, NCOA1 inh 6.8, NCOA2 inhibitor 10.6, Efflux pump mplx -0.1, NR5A2 inv ag 2.9, VP16 Luc counter -1.8 and COUP-TFII conf 20.9.
For CCCNC(=O)c1ccc(N2CCC3(CC2)CC(c2cccc(Br)c2)=NO3)c([N+](=O)[O-])c1 the results were NCOA3 inh 19.2, COUP-TFII inh 54.0*, NCOA1 inh 8.1, NCOA2 inhibitor 35.4, Efflux pump mplx 0.1, NR5A2 inv ag 11.7, VP16 Luc counter 1.3 and COUP-TFII conf 27.7.
`Cc1cc(C)nc(SCc2nnc(SCC(N)=O)n2Cc2ccco2)n1` gave NCOA3 inh 18.6, COUP-TFII inh 38.8*, NCOA1 inh -3.4, NCOA2 inhibitor -13.4, Efflux pump mplx -0.3, NR5A2 inv ag -2.8, VP16 Luc counter 11.0 and COUP-TFII conf 11.4.
For O=S(=O)(c1ccc(Cl)cc1)N1CCN(c2ncnc3sccc23)CC1 the results were NCOA3 inh 11.4, COUP-TFII inh 46.6*, NCOA1 inh 6.2, NCOA2 inhibitor 9.7, Efflux pump mplx -0.1, NR5A2 inv ag 21.3, VP16 Luc counter 2.9 and COUP-TFII conf 27.1.
Screening COc1ccccc1-n1c(=O)c(C#N)c(-c2ccc([N+](=O)[O-])cc2)c2cc(C(=O)c3cc(F)ccc3O)cnc21 returned NCOA3 inh 7.9, COUP-TFII inh -0.3, NCOA1 inh -11.0, NCOA2 inhibitor -13.4, Efflux pump mplx 0.2 and NR5A2 inv ag 8.6.
Screening Cc1nc2ccccc2n1Cc1ccccc1Br returned NCOA3 inh 7.1, COUP-TFII inh 41.0*, NCOA1 inh 10.8, NCOA2 inhibitor 14.1, Efflux pump mplx 0.0, NR5A2 inv ag 18.2, VP16 Luc counter -4.1 and COUP-TFII conf 10.0.
For CC(=O)Nc1ccc(Nc2ncnc3c2cnn3-c2ccc(C)cc2C)cc1 the results were NCOA3 inh -4.2, COUP-TFII inh -10.6, NCOA1 inh 7.2, NCOA2 inhibitor -5.0, Efflux pump mplx -0.2 and NR5A2 inv ag -6.7.
Screening O=C(Nc1ccccn1)c1ccc(Cl)c(S(=O)(=O)N2CCc3ccccc32)c1 returned NCOA3 inh -28.7, COUP-TFII inh 45.1*, NCOA1 inh 2.5, NCOA2 inhibitor 32.8, Efflux pump mplx 0.0, NR5A2 inv ag -27.4, VP16 Luc counter -2.7 and COUP-TFII conf 22.0.
O=[N+]([O-])c1ccc(-c2ccc(/C=N/Nc3nc(NCc4ccccc4)nc(N4CCOCC4)n3)o2)cc1 was read as NCOA3 inh 0.3, COUP-TFII inh 6.3, NCOA1 inh -19.3, NCOA2 inhibitor -27.9, Efflux pump mplx 0.5 and NR5A2 inv ag 22.1.
`Cc1cc(/C=C2/SC(=S)N(c3ccc([N+](=O)[O-])cc3)C2=O)c(C)n1-c1cccnc1` gave NCOA3 inh 21.7, COUP-TFII inh 11.0, NCOA1 inh 13.6, NCOA2 inhibitor 20.0, Efflux pump mplx 0.2 and NR5A2 inv ag 0.8.
`CCc1cc(C(=O)NC2CCCc3c2cnn3-c2ccc(F)cc2F)no1` (centres undefined) gave NCOA3 inh -9.0, COUP-TFII inh 52.8*, NCOA1 inh 5.9, NCOA2 inhibitor 7.3, NR5A2 inv ag 15.2, VP16 Luc counter -6.6 and COUP-TFII conf 17.3.
COc1ccc(NC(=O)c2ccc(Cl)c(S(=O)(=O)N3CCc4ccccc4C3)c2)cn1 was read as NCOA3 inh 17.4, COUP-TFII inh 68.5*, NCOA1 inh 8.5, NCOA2 inhibitor 6.1, Efflux pump mplx 0.1, NR5A2 inv ag 28.1, VP16 Luc counter -2.7 and COUP-TFII conf 18.3.
`COc1ccccc1CCC(=O)OCc1csc(CC(=O)Nc2ccccc2C)n1` gave NCOA3 inh 2.3, COUP-TFII inh -5.9, NCOA1 inh -25.6, NCOA2 inhibitor 8.9, Efflux pump mplx -0.3 and NR5A2 inv ag 4.5.
Screening OCCN1CCN(CC/C=C2/c3ccccc3Sc3ccc(Cl)cc32)CC1 returned NCOA3 inh 4.7, COUP-TFII inh 6.8, NCOA1 inh 14.0, NCOA2 inhibitor 11.6, Efflux pump mplx 0.0 and NR5A2 inv ag -5.1.

Source: PubChem BioAssay (several laboratories)
